Test results as given in PMC7862700, “An all-to-all approach to the identification of sequence-specific readers for epigenetic DNA modifications on cytosine”.

Columns and labels:
Experiment in all cases: DAPPL (digital affinity profiling via proximity ligation, sequencing); 10 mM Tris-HCl pH 7.5, 50 mM NaCl, 1 mM DTT, 4% glycerol, room temperature, 30 min; GST-TFs on glutathione beads, 16-mer random dsDNA library, 0.1% formaldehyde crosslink after washing; high values mean tight binding
Details in all cases: protein: recombinant; tags: N-terminal GST; dsDNA, one strand shown
[1] = biological target: T1, ELK1 (Homo sapiens, UniProt P19419 1-428)
T1 sequence: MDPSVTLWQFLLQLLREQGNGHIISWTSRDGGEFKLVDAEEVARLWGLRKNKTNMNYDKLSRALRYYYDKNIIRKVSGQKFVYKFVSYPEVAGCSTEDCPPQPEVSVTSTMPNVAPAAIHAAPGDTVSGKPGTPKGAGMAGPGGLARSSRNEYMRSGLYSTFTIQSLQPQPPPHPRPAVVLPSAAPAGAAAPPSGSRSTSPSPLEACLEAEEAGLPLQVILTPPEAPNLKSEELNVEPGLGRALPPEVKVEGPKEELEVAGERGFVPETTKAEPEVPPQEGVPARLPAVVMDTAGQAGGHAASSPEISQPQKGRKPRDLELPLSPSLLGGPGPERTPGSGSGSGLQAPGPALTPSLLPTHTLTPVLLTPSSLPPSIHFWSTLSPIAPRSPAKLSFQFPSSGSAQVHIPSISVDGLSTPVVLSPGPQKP
Summary of the method: (§1)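 Binding signal is each hexamer's read frequency for a factor divided by its frequency in the tag-only sample. The factors were GST-fused human transcription factors from yeast, captured on glutathione beads, DNA-barcoded and pooled with that sample. Pools were incubated with 200 nmole of a random double-stranded 16-mer DNA library in Tris/NaCl/DTT/glycerol buffer at room temperature for 30 min, then washed, crosslinked with 0.1% formaldehyde, proximity-ligated with BsaI/T4 ligase (1 h, 37 °C), PCR-amplified and sequenced on an Illumina NextSeq500.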

[2] = biological target: T2, ERG (Homo sapiens, UniProt P11308 1-479)
T2 sequence: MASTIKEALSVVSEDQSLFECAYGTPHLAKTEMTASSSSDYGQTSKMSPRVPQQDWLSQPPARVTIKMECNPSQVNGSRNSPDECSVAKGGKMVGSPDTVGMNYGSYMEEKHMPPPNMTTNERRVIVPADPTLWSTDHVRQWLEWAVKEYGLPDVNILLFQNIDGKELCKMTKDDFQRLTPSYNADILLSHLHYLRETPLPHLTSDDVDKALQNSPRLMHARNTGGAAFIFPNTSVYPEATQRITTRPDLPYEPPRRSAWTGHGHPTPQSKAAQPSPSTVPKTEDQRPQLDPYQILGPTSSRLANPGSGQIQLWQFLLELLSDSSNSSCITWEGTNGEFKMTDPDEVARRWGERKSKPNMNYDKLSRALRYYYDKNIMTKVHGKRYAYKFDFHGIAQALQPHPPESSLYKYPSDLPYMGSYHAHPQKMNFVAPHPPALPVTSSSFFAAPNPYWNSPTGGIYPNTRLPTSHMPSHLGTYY
Summary of the method: as §1

[3] = biological target: T3, EHF (Homo sapiens, UniProt Q9NZC4 1-300)
T3 sequence: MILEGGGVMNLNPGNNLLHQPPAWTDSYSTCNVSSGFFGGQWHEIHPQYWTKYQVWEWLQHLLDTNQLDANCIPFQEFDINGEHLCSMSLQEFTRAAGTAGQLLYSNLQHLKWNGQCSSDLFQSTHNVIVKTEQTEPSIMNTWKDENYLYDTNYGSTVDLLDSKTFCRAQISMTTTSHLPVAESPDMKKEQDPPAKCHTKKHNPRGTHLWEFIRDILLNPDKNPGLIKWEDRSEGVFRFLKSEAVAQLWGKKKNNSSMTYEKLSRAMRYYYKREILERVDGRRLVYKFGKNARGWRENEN
Summary of the method: as §1

[4] = biological target: SPI1 (Homo sapiens, UniProt P17947 1-270)
Summary of the method: as §1

[5] = biological target: SPIB (Homo sapiens, UniProt Q01892 1-262)
Summary of the method: as §1

[6] = biological target: ETV5 (Homo sapiens, UniProt P41161 1-510)
Summary of the method: as §1

[7] = biological target: T4, ELK4 (Homo sapiens, UniProt P28324-2 1-405)
T4 sequence: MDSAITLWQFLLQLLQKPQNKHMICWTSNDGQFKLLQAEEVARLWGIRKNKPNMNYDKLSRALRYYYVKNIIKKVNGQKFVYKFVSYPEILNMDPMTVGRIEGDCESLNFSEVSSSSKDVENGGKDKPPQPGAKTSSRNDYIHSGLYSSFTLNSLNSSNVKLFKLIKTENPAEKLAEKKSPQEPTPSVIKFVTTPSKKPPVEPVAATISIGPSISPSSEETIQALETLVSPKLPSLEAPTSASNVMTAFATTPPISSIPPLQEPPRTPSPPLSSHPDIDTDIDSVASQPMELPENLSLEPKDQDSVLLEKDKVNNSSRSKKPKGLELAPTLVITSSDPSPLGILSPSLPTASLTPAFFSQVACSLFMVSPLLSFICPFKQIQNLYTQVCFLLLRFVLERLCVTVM
Summary of the method: as §1

[8] = biological target: T5, ELF3 (Homo sapiens, UniProt P78545 1-371)
T5 sequence: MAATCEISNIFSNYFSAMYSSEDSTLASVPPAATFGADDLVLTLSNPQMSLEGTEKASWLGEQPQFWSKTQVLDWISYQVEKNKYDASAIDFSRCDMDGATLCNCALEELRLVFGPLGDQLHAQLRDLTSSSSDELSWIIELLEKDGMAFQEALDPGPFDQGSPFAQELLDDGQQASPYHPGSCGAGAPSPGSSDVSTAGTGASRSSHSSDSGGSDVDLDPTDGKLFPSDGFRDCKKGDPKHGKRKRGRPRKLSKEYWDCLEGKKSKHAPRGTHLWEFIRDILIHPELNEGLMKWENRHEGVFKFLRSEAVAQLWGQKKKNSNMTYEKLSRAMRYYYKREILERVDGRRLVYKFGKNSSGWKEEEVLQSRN
Summary of the method: as §1

[9] = biological target: ETV1 (Homo sapiens, UniProt P50549 1-477)
Summary of the method: as §1

[10] = biological target: T6, ETV3L (Homo sapiens, UniProt Q6ZN32 1-361)
T6 sequence: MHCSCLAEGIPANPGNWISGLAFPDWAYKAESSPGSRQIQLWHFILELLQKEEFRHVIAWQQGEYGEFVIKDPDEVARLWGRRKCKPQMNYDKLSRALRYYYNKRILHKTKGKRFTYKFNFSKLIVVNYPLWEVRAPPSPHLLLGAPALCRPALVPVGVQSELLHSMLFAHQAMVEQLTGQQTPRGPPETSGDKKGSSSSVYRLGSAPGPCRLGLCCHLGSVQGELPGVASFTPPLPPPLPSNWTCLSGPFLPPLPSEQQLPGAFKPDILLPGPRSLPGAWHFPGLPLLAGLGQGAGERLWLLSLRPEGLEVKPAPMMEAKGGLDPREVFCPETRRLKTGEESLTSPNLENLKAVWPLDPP
Summary of the method: as §1

[11] = biological target: T7, ETS2 (Homo sapiens, UniProt P15036 1-469)
T7 sequence: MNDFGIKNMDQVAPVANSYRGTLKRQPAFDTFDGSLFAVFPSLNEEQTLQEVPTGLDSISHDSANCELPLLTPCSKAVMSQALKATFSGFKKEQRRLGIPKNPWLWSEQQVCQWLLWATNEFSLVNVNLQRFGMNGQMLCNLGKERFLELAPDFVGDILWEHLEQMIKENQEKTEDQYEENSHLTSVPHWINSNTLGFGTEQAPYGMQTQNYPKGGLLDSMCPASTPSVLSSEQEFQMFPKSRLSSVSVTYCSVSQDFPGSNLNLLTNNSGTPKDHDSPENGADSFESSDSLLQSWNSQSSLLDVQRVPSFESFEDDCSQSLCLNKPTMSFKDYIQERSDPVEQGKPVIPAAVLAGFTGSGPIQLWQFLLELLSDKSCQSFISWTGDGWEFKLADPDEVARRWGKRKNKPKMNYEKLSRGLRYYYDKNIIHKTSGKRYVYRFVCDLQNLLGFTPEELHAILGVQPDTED
Summary of the method: as §1

[12] = biological target: T8, SPDEF (Homo sapiens, UniProt O95238 1-335)
T8 sequence: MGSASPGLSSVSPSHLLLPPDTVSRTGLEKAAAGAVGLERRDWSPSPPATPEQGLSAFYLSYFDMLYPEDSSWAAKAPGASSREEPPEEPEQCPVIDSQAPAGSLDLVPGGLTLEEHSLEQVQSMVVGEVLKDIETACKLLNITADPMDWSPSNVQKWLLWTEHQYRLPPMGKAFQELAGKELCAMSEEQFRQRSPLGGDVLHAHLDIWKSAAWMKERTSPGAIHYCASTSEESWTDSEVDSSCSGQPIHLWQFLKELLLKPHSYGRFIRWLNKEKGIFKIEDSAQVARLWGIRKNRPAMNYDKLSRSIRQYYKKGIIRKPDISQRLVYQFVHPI
Summary of the method: as §1

[13] = biological target: T9, ETV7 (Homo sapiens, UniProt Q9Y603 1-341)
T9 sequence: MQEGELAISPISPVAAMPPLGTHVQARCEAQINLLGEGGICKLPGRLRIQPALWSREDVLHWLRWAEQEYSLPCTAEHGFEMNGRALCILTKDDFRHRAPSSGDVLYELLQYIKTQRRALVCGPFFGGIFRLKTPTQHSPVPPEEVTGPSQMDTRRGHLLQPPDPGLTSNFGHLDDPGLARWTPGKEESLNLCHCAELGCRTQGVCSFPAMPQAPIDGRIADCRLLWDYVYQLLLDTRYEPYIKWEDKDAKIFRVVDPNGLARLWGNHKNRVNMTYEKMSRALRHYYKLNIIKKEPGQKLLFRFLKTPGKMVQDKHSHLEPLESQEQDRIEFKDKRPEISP
Summary of the method: as §1

[14] = biological target: T10, ETV3 (Homo sapiens, UniProt P41162-2 1-143)
T10 sequence: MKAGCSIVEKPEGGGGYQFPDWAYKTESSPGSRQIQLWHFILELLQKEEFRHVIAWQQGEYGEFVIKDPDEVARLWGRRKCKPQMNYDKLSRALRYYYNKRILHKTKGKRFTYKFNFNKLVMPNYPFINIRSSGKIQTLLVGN
Summary of the method: as §1

[15] = biological target: ETV6 (Homo sapiens, UniProt P41212 1-452)
Summary of the method: as §1

[16] = biological target: ELF1 (Homo sapiens, UniProt P32519 1-619)
Summary of the method: as §1

[17] = biological target: T11, FEV (Homo sapiens, UniProt Q99581 1-238)
T11 sequence: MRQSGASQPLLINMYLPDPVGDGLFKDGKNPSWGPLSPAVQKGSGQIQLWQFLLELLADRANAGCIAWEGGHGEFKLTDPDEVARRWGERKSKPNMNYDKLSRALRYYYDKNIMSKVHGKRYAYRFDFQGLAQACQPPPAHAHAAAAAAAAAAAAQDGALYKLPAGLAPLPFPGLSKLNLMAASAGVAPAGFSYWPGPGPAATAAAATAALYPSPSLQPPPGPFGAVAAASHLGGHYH
Summary of the method: as §1

[18] = biological target: T12, ERF (Homo sapiens, UniProt P50548 1-548)
T12 sequence: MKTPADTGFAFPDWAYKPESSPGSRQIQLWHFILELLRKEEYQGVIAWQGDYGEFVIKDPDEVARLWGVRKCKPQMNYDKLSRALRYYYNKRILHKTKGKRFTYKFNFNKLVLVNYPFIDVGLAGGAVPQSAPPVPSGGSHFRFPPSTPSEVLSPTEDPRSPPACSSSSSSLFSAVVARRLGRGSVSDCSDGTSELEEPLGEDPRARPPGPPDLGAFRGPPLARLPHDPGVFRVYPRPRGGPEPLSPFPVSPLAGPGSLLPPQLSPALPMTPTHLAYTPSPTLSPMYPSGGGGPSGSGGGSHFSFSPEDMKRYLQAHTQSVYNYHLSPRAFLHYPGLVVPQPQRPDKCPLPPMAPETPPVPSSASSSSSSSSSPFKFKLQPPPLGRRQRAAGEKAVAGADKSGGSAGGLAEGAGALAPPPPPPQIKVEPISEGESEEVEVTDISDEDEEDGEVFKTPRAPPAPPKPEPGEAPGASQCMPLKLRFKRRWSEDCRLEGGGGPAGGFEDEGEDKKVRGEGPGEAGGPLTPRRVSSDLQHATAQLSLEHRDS
Summary of the method: as §1

Sequence of SPIB (Q01892 whole entry): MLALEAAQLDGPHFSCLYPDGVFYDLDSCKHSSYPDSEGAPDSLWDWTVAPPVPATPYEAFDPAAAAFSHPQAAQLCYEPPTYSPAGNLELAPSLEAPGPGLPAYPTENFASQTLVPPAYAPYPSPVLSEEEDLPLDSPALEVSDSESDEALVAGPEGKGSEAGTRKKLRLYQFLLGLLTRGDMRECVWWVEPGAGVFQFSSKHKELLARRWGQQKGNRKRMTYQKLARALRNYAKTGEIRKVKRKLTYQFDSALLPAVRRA
Sequence of ETV5 (P41161 whole entry): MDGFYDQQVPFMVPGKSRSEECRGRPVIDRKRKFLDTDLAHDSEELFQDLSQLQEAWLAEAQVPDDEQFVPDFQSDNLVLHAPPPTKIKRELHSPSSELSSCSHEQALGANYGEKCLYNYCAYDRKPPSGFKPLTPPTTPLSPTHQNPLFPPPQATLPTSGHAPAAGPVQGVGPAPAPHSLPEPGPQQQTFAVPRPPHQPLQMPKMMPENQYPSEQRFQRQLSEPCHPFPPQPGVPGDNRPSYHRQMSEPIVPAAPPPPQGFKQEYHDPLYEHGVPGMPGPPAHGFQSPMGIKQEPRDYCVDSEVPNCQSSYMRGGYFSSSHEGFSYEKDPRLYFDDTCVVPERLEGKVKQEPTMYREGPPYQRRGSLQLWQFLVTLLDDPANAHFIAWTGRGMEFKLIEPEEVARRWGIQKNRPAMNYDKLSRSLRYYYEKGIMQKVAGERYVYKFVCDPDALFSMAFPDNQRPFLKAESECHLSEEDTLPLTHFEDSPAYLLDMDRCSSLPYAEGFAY
Sequence of ETV1 (P50549 whole entry): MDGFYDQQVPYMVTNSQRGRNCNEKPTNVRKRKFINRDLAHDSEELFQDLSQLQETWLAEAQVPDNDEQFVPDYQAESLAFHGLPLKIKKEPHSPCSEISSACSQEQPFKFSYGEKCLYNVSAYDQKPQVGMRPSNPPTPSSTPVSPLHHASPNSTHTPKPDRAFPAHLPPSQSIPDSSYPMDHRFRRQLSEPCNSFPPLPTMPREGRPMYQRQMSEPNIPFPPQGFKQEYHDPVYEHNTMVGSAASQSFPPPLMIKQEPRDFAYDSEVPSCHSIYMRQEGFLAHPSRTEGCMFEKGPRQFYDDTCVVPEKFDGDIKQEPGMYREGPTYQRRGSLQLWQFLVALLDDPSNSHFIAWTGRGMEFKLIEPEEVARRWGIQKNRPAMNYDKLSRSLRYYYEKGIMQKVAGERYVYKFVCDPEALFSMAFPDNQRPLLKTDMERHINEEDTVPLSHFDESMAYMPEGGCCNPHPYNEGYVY
Sequence of ETV6 (P41212 whole entry): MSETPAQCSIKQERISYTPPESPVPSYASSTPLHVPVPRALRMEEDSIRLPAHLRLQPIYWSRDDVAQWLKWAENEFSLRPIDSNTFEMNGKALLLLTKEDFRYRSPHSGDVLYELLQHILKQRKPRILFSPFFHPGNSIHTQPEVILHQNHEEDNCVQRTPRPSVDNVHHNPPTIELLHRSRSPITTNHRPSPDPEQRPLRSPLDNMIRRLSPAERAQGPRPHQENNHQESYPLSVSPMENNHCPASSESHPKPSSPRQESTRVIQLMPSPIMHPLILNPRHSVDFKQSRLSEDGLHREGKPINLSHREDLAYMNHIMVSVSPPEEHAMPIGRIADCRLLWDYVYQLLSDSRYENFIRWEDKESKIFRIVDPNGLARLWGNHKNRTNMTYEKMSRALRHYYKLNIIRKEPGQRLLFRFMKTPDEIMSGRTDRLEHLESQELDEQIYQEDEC
Sequence of ELF1 (P32519 whole entry): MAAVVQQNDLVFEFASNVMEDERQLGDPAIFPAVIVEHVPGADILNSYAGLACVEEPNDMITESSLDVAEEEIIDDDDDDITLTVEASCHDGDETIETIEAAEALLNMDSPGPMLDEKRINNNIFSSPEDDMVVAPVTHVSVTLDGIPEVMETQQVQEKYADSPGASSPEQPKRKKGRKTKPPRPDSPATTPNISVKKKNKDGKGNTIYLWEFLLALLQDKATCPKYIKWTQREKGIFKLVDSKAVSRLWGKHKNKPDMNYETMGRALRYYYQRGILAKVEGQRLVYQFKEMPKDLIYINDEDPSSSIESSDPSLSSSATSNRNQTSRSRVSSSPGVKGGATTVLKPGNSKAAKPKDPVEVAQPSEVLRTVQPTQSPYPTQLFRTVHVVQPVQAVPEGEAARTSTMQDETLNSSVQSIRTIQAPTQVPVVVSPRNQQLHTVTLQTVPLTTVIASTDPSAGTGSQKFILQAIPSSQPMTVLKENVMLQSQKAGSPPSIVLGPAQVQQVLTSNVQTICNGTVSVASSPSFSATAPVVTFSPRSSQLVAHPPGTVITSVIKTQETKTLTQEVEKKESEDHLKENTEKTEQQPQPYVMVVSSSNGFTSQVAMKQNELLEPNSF

Sequence | binding signal [1] | binding signal [2] | binding signal [3] | binding signal [4] | binding signal [5] | binding signal [6] | binding signal [7] | binding signal [8] | binding signal [9] | binding signal [10] | binding signal [11] | binding signal [12] | binding signal [13] | binding signal [14] | binding signal [15] | binding signal [16] | binding signal [17] | binding signal [18]
AGTCCT | 1.06 fold enrichment (6-mer frequency, TF over GST control) | 1.07 fold enrichment (6-mer frequency, TF over GST control) | 1.03 fold enrichment (6-mer frequency, TF over GST control) | 1.2 fold enrichment (6-mer frequency, TF over GST control) | 1.13 fold enrichment (6-mer frequency, TF over GST control) | 1.05 fold enrichment (6-mer frequency, TF over GST control) | 1 fold enrichment (6-mer frequency, TF over GST control) | 1.03 fold enrichment (6-mer frequency, TF over GST control) | 1 fold enrichment (6-mer frequency, TF over GST control) | 1.02 fold enrichment (6-mer frequency, TF over GST control) | 1.06 fold enrichment (6-mer frequency, TF over GST control) | 1.02 fold enrichment (6-mer frequency, TF over GST control) | 1.14 fold enrichment (6-mer frequency, TF over GST control) | 1.01 fold enrichment (6-mer frequency, TF over GST control) | 1.03 fold enrichment (6-mer frequency, TF over GST control) |  |  | 
GTACCA | 1.04 fold enrichment (6-mer frequency, TF over GST control) |  |  | 1.11 fold enrichment (6-mer frequency, TF over GST control) | 1.02 fold enrichment (6-mer frequency, TF over GST control) | 1.07 fold enrichment (6-mer frequency, TF over GST control) | 1.09 fold enrichment (6-mer frequency, TF over GST control) |  | 1 fold enrichment (6-mer frequency, TF over GST control) |  |  | 1 fold enrichment (6-mer frequency, TF over GST control) |  |  |  | 1.01 fold enrichment (6-mer frequency, TF over GST control) | 1.01 fold enrichment (6-mer frequency, TF over GST control) | 1.04 fold enrichment (6-mer frequency, TF over GST control)
CAGTTC | 1.05 fold enrichment (6-mer frequency, TF over GST control) |  | 1.02 fold enrichment (6-mer frequency, TF over GST control) | 1.08 fold enrichment (6-mer frequency, TF over GST control) | 1.04 fold enrichment (6-mer frequency, TF over GST control) | 1.04 fold enrichment (6-mer frequency, TF over GST control) | 1.07 fold enrichment (6-mer frequency, TF over GST control) |  |  | 1.05 fold enrichment (6-mer frequency, TF over GST control) |  |  |  | 1.13 fold enrichment (6-mer frequency, TF over GST control) |  |  |  | 
